# Compound activity as filed in PubChem.
# PREPL inh: inhibits the human prolyl oligopeptidase-like enzyme. Q4J6C6. recombinant PREPL, fluorescence polarization activity-based probe. inhibition, % at 5.96 µM. 320,000 tested, 0.68% active. AID 2751; in the data active = inhibition above about 43%;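 note: 0% = enzyme with DMSO and 100% = wells lacking enzyme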
# VLA-4 inh: inhibition in a human VLA-4 binding assay; VLA-4 expressing cells, ligand binding flow cytometry; inhibition, % (about 7 µM as worked out from the volumes in the protocol); 330,000 tested, 0.2% active; AID 2557; in the data active = inhibition above about 50%
# GASC-1 inh: human JMJD2C demethylase inhibition; Q9H3R0; GST-JMJD2C(1-420) H3K9me3 demethylation, DELFIA europium; inhibition, % at 2.35 µM; 330,000 tested, 0.069% active;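 active = more than half of a compound's replicate wells show inhibition beyond 50%, single wells judged on their own value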;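 note: signal counts dimethyl H3K9 product captured on neutravidin plate; 0% = median of DMSO wells and 100% = 0.3 times that DMSO median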
# Pemphigus Ab inh: blocks pemphigus antibody binding to human desmoglein-3. P32926. DSG3-coupled beads, scFv-anti-DSG3-GFP binding, flow cytometry; stronger effect = lower value. binding (percent of control), % at 10 µM. 310,000 tested, 0.48% active;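 active = binding more than 3 SD below its plate's average and above zero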;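 note: hits lower antibody fragment binding to DSG3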
# GRK2 inh: human GRK2 inhibition via aptamer displacement; 330,000 tested, 0.59% active; bead flow cytometry, FAM-aptamer displacement from GRK2; P25098; inhibition of aptamer binding, % at 10 µM;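 active = inhibition of aptamer binding above 40%, roughly 3 SD of noise, on plates passing a quality check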;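 note: median bead fluorescence of bound FAM aptamer so fluorescent compounds give negative values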
# GRK2 inh confirm: human GRK2 inhibition confirmation, cherry pick 1 | aptamer displacement, % at 10 µM | 2,000 tested, 4% active | bead-bound GRK2, FAM-aptamer displacement, flow cytometry | shares compounds with GRK2 inh | AID 504451;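 active = aptamer displacement above 40%, near three times the noise of non-fluorescent compounds, on plates passing quality checks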;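 note: negative values mostly reflect intrinsic compound fluorescence rather than true enhancement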
# Aptamer quench 1: counter-screen for GRK2 aptamer inhibitors: fluorescent aptamer quenchers | shares compounds with GRK2 inh | Fluorescent RNA aptamer beads, quenching, flow cytometry; stronger effect = higher value | fluorescence change (kMESF span), kMESF (no concentration beside the values) | 110 tested, under 10 active | AID 504521;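 active = compounds whose bead fluorescence drops by more than 37 kMESF across the dose range, marking them as dye quenchers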
# Aptamer quench SP: quenches fluorescent RNA aptamer, GRK2 hit artifact; 2,000 tested, under 10 active; Carboxyfluorescein RNA aptamer on beads, flow cytometry quenching; stronger effect = lower value; fluorescence response (% of DMSO), % at 10 µM; shares compounds with GRK2 inh;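 active = compounds that quench the bead-bound fluorescent RNA probe, cutting fluorescence to under half of the solvent control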;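 note: counterscreen run without GRK2 so only probe quenching by compound is measured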
# GRK2 CP2: confirmation of human GRK2 inhibitors binding RNA aptamer site. shares compounds with GRK2 inh. bead-bound GRK2, FAM-aptamer displacement, flow cytometry. inhibition of aptamer binding, % at 10 µM. 360 tested, under 10 active. AID 504782;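 active = inhibition of aptamer binding above 40%, about triple the noise seen with nonglowing compounds, on plates passing quality control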;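 note: negative values mostly come from compounds that fluoresce themselves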
# Aptamer quench 2: quenches fluorescent RNA aptamer, GRK2 hit artifact; shares compounds with GRK2 inh; Streptavidin beads, FAM-RNA aptamer fluorescence quenching, flow cytometry; change in fluorescence (kMESF span), kMESF (no concentration beside the values); 25 tested, under 10 active;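 active = compounds quenching the bead-bound labeled aptamer, with fluorescence dropping by more than 37 kMESF over the dose range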
# FAM quench SP: aptamer fluorescence quenching in GRK2 counter-screen | shares compounds with GRK2 inh | carboxyfluorescein RNA aptamer beads, flow cytometry quenching; stronger effect = lower value | fluorescence response vs DMSO, % at 10 µM | 360 tested, under 10 active | AID 588494;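 active = response vs DMSO under 50%, meaning signal dropped by over half, treated as fluorescence quencher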;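 note: labelled aptamer on streptavidin beads without GRK2 as a quench counter-screen; 100% = bead fluorescence of DMSO wells and lower means quenching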
# FAM quench PS1: counter-screen for GRK2 aptamer binding inhibitors: aptamer fluorescence quenching; 35 tested, under 10 active; shares compounds with GRK2 inh; Bead-bound FAM RNA aptamer fluorescence quenching, flow cytometry; stronger effect = lower value; AID 588496; fluorescence ratio to DMSO, % at 11.1 µM;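 active = compounds that dim the fluorescent label, raw bead signal shifting by over 33 units between lowest and highest dose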
# Active calls of the source: *; i = inactive; ? = inconclusive; . = no result given. Rows were chosen to be rich in hits. Some 1.6% of all compounds tested hit in one or more screens of this group.
SMILES,PREPL inh,VLA-4 inh,GASC-1 inh,Pemphigus Ab inh,GRK2 inh,GRK2 inh confirm,Aptamer quench SP,others
O=[N+]([O-])c1ccc(Cl)c(S(=O)(=O)Nc2ccc3cn[nH]c3c2)c1,-2,1,-2,.,0,.,.,
CCN(CC)C(=O)COc1ccc2oc(-c3ccco3)cc(=O)c2c1,8,-14,8,85,62*,15,96,
CN(Cc1ccccc1)C1CCCN(C(=O)c2ccc(Cl)s2)C1 (stereo not drawn),-2,-16,6,108,0,.,.,
COc1ccc(NC(=O)C2CCCN2S(=O)(=O)c2cccc3nsnc23)c(OC)c1 (stereo not drawn),13,21,4,103,3,.,.,
c1ccc(CCc2cccnc2)cc1,.,.,.,90,.,.,.,
NC(=O)COC(=O)c1ccccc1Oc1ccccc1,-4,14,-3,97,1,.,.,
Cc1ccc(CNC(=O)CC(C)S(=O)(=O)c2cc3c(cc2C)NC(=O)CO3)cc1 (stereo not drawn),-4,7,1,102,0,.,.,
O=C(NNC(=O)c1ccc(Br)o1)c1csc(N2CCOCC2)n1,5,25,7,99,0,.,.,
CCCN1CCN(C(=O)C2CCN(S(=O)(=O)c3c(C)noc3/C=C/c3ccc(C)cc3)CC2)CC1,40,8,-4,100,77*,-4,106,
COc1ccc(OCC(O)Cn2cnc(-c3ccc(Br)cc3)c2)cc1 (stereo not drawn),0,10,-34,101,0,.,.,
COC(=O)COc1ccsc1C(=O)OC,-5,12,-1,104,2,.,.,
O=C(Nc1nnc(SCc2ccccn2)s1)C1CC(=O)N(c2ccc(F)cc2)C1 (stereo not drawn),8,14,0,99,1,.,.,
NS(=O)(=O)c1ccc(CCNC(=O)CCS(=O)(=O)c2ccc(Br)cc2)cc1,.,20,-5,95,87*,.,.,GRK2 CP2=74*;Aptamer quench 2=2.7;FAM quench SP=101;FAM quench PS1=101
O=C(O)c1cc(S(=O)(=O)Nc2ccc3cn[nH]c3c2)ccc1O,4,10,3,97,0,.,.,
CC(=O)c1cccc(NC(=O)c2cc(S(=O)(=O)N3CCCCC3)ccc2N2CCOCC2)c1,.,.,.,109,.,.,.,
O=C(NCc1ccccc1F)C1CCCN(S(=O)(=O)N2CCOCC2)C1 (stereo not drawn),-5,13,4,106,3,1,99,
CN(C)S(=O)(=O)c1cccc(COc2ncnc3c(Cl)cc(Cl)cc23)c1,-6,-2,-8,103,90*,0,102,
C[C@@H](NC(=O)/C(C#N)=C/c1ccc(O)c(O)c1)c1ccccc1,14,-4,-1,102,2,.,.,
C/C(=N\NC(N)=S)c1ccc2c(c1)OCCO2,14,-1,-5,107,0,.,.,
CCOc1ccc(CCNC(=O)CCS(=O)(=O)c2ccc(Br)cc2)cc1OCC,22,-7,-18,100,8,-1,96,Aptamer quench 1=-0.5;FAM quench PS1=99
COc1ccccc1CN1CC(C(=O)NCCc2ccccc2Cl)CCC1=O (stereo not drawn),8,13,-3,.,76*,2,96,
CCOc1ccc2nc(NC(=O)CSc3nc4c(c(=O)n(C)c(=O)n4C)n3C(C)C)sc2c1,14,1,-3,103,0,.,.,
O=C(O)c1cc(NS(=O)(=O)c2ccc(N3CCCCC3)c([N+](=O)[O-])c2)cc(C(=O)O)c1,0,12,-2,102,1,.,.,
CC(=O)c1cn(CC(=O)Nc2cccc(C)c2C)c2ccccc12,3,12,17,105,2,.,.,
NC(=O)c1ccc(NC(=O)COC(=O)/C=C/c2ccc(Br)o2)cc1,7,2,14,96,44*,19,91,
SMILES,PREPL inh,VLA-4 inh,GASC-1 inh,Pemphigus Ab inh,GRK2 inh,GRK2 inh confirm,Aptamer quench SP,others
COCCCN1C(=O)c2ccc(C(=O)NCCc3ccccc3)cc2C1=O,8,8,-3,98,0,.,.,
O=C(c1ccc2nc(-c3ccco3)c(-c3ccco3)nc2c1)N1CCN(c2ncccn2)CC1,61*,-24,2,.,45*,3,94,
CCOC(=O)c1c(C)n(C)c2cc(-c3ccc(F)cc3)c(O)cc12,-16,18,4,.,2,.,.,
CC(=O)NCCC(=O)Nc1nc2c(ccc3ccccc32)s1,-8,3,-7,.,4,.,.,GRK2 CP2=8;FAM quench SP=100
Cc1cc(C)c(CN2CCN(C(=O)Cn3cnc4c(OCc5ccccc5)ncnc43)CC2)c(C)c1,-7,18,-27,107,17,.,.,
Cc1cc2ccccc2n1CCNC(=O)C1CCCC1,22,-2,7,190,99*,-1,100,GRK2 CP2=-1;FAM quench SP=99
COc1ccc(CN2C(=O)C(CC(C)C)Nc3ncnc(N4CCOCC4)c32)cc1 (stereo not drawn),13,-1,?,100,97*,0,96,
Cc1ccc(C(=O)Nc2ccc(CN3CCS(=O)(=O)CC3)cc2)cc1C,7,13,3,.,0,.,.,
COC(=O)C(Cc1ccccc1)NC(=O)CC(C)CC(=O)Nc1ccc(C)cc1 (stereo not drawn),-1,10,-4,94,46*,1,100,
O=C(CCS(=O)(=O)c1ccc(Br)cc1)NCCc1ccccc1,-27,2,0,106,70*,43*,100,Aptamer quench 1=-0.7;Aptamer quench 2=-0.9
O=C(CCS(=O)(=O)c1ccc(Br)cc1)Nc1ccc(Br)cc1F,-43,0,7,99,70*,.,.,GRK2 CP2=0;Aptamer quench 2=-2.3;FAM quench SP=100;FAM quench PS1=98
COc1ccc(CNC(=O)CCS(=O)(=O)c2ccc(Br)cc2)cc1,-4,1,-1,.,89*,38,102,Aptamer quench 1=8.5;Aptamer quench 2=1.8;FAM quench PS1=103
CCOC(=O)Cc1csc(NC(=O)Nc2cccc(OC)c2)n1,6,-1,8,118,0,.,.,
